# Data: PubChem BioAssay (EPA / NIEHS)
# Records with an inconclusive call do not appear. Activity calls are given as the source filed them. How the source made its calls: active means hit-call score of the fitted dose curve at least 0.9, where 1 is the maximum; inconclusive means response in the unintended direction; inactive means score below 0.9.
# Biological target: human Acetylcholinesterase (AChE), ACHE (gene 43) (UniProt P22303)
# Test: NVS_ENZ_hAChE: NovaScreen (NVS) Enzymatic Assay for human Acetylcholinesterase (AChE) (AID 2283129)
# Method: NVS_ENZ_hAChE is a biochemical, single-readout assay that uses extracted gene-proteins in a cell-free assay. Measurements were taken 0.33 hour after chemical dosing in a 96-well plate.NVS_ENZ_hAChE is one of one assay component(s) measured or calculated from the NVS_ENZ_hAChE assay. It is designed to make measurements of enzyme activity, a form of enzyme reporter, as detected with absorbance signals by Colorimetric technology.Data from the assay component NVS_ENZ_hAChE was analyzed into 1 assay endpoint. This assay endpoint, NVS_ENZ_hAChE, was analyzed in the positive analysis fitting direction relative to DMSO as the negative control and baseline of activity. Using a type of enzyme reporter, loss-of-signal activity can be used to understand changes in the enzymatic activity as they relate to the gene ACHE. Furthermore, this assay endpoint can be referred to as a primary readout, because this assay has produced multiple assay endpoints where this one serves a enzymatic activity function. To generalize the intended target to other relatable targets, this assay endpoint is annotated to the esterase intended target family, where the subfamily is acetylcholinesterase.
# Binding assays used specific radioligands (tritiated, iodinated) with non-radioactive competitive displacement ligands in agonist or antagonist protocols (as indicated) and various reference compounds and inhibitors to titrate specific binding to receptors and transporters. Most enzyme assays (CYPs, kinases, phosphatases, proteases, HDACs) used recombinant protein and specific substrates (fluorescence mostly, some colorimetric and radioactive) and inhibitors, followed by a biochemical separation of substrate and product. All assays for the biochemical HTS were initially run in duplicate at a single concentration (10 uM for CYP450 assays and 25 uM for all others). […] Each assay was run with positive and negative controls, and concurrent controls on every plate. The follow-up (secondary) screen tested active chemical-pairs in concentration series, as well as a few additional assays not tested in the primary screen, some selected negative inactives, and several cases re-run in the concentration series for confirmatory purposes.
# human Acetylcholinesterase (AChE), ACHE (gene 43), sequence (P22303 whole entry, looked up): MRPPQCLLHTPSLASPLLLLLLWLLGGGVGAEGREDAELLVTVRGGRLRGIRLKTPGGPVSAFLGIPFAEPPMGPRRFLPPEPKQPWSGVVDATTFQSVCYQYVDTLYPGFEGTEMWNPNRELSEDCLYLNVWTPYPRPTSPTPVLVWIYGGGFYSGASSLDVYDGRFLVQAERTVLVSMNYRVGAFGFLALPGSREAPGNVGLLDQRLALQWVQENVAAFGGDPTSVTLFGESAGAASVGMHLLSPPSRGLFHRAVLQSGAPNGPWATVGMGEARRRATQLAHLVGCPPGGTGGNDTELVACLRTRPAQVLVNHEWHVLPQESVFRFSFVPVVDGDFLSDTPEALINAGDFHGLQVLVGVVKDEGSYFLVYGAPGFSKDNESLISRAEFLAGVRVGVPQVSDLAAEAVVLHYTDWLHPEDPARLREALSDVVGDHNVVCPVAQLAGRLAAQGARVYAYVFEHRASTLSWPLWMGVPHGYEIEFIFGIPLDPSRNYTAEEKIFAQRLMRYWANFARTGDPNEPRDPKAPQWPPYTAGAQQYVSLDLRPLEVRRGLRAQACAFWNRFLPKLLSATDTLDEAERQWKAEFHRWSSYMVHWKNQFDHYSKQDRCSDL
Structure (SMILES),outcome,AC50
Oc1ccc(C(c2ccc(O)cc2)(C(F)(F)F)C(F)(F)F)cc1,inactive,
CCCCCCCCOC(=O)c1ccccc1C(=O)OCCCCCCCC,inactive,
C[C@]12CCC(=O)C=C1CC[C@@H]1[C@@H]2CC[C@]2(C)C(=O)CC[C@@H]12,inactive,
CCCCCCCCCC[N+](C)(C)CCCCCCCCCC,,12.4 µM (active)

# Biological target: human AMP-activated Protein Kinase, alpha 1 (AMPKa1), PRKAA1 (gene 5562) (UniProt Q13131)
# Sequence (Q13131 whole entry, looked up): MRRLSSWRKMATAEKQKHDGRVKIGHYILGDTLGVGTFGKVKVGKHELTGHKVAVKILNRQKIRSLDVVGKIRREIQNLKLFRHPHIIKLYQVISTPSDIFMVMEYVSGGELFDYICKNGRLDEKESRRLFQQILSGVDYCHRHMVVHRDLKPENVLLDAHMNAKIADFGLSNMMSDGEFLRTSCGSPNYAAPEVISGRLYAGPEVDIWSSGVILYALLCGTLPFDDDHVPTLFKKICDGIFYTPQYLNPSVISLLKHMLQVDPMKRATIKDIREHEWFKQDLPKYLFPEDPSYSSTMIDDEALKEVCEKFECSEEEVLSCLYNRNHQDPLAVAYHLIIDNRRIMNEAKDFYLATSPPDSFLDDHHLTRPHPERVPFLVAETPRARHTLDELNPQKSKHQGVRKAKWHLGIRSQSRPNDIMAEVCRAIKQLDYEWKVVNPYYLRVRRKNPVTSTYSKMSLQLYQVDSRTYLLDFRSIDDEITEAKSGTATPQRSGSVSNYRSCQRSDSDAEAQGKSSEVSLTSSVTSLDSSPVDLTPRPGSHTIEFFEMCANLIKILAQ
# Test: NVS_ENZ_hAMPKa1: NovaScreen (NVS) Enzymatic Assay for human AMP-activated Protein Kinase, alpha 1 (AMPKa1) (AID 2283130)
# Summary of the method: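 Compounds were screened in duplicate at 25 uM, and those reaching ~30% inhibition were titrated up to 50 uM. The enzyme was recombinant human AMPKα1, and kinase turnover was read by fluorescence/mobility shift 1 h post-dosing as loss of signal versus DMSO.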
Structure (SMILES),outcome,AC50
O=C(O)C(F)(F)C(F)(F)C(F)(F)C(F)(F)C(F)(F)F,inactive,
Oc1ccc(C(c2ccc(O)cc2)(C(F)(F)F)C(F)(F)F)cc1,,13.5 µM (active)
O=S(=O)(O)C(F)(F)C(F)(F)C(F)(F)C(F)(F)C(F)(F)C(F)(F)F,inactive,
O=C(O)C(F)(F)C(F)(F)C(F)(F)C(F)(F)C(F)(F)C(F)(F)C(F)(F)C(F)(F)F,,36.7 µM (active)
CC1=C2C[C@H]3[C@@H](CC=C4C[C@@H](O)CC[C@@]43C)[C@@H]2CC[C@]12O[C@@H]1C[C@H](C)CN[C@H]1[C@H]2C,inactive,
CC(C)C(=O)OCC(C)(C)C(OC(=O)C(C)C)C(C)C (configuration not stated),inactive,
CC#Cc1cc(C)nc(Nc2ccccc2)n1,inactive,
CCCN(CCC)N=O,inactive,
